# Assay results as given in PubChem BioAssay AID651610 (Broad Institute, 2012).
# Hit rate of the full screen: of about 360,000 compounds, about 3,900 (1.1%) were called active.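 The calls were made as follows: active = mean replicate inhibition score of at least 50 and every replicate individually at or above 50; inconclusive = only one of the two criteria met; inactive = mean below 50 and not all replicates reaching 50.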 The sample as a whole holds a higher share of actives than the screen did.
# Assay: blockers of JRFL envelope-mediated fusion – HeLa-JRFL effector, CEM21 target cells, luciferase, primary screen (AID 651610);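 also: 0% = plate neutral controls and 100% = maraviroc near 300 nM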
# Conditions: HeLa-JRFL Env/CEM21 cell fusion, active compounds read high; at 16.7 µM unless noted
row,Structure (SMILES),inhibition
1,O=C(COC(=O)c1ccc(Cl)nc1)NCc1cccs1,13.8% [at 12.3 µM] (inactive)
2,COc1ccc(C2CC(c3cccs3)Nc3nnnn32)cc1 (centres undefined),15.5% [at 12.3 µM] (inactive)
3,CN(c1ccc2nc3ccccc3c(=O)n2n1)C1CCCCC1,68.2% [at 12.3 µM] (active)
4,Cc1cc(C)cc(OCC(=O)Nc2ccc(S(=O)(=O)Nc3ccccn3)cc2)c1,19.9% [at 12.3 µM] (inactive)
5,Cc1cccc(-n2c(=O)c3c(C)c(C)sc3n(CC(N)=O)c2=O)c1,16% [at 12.3 µM] (inactive)
6,CCCCn1nnnc1C(c1ccccc1)N1CCN(c2ccccc2OC)CC1 (centres undefined),6.77% [at 12.3 µM] (inactive)
7,Cc1ccccc1S(=O)(=O)N[C@H]1CC[C@H](CCn2cc(-c3ccc(F)cc3)nn2)O[C@H]1CO,4.55% (inactive)
8,COCCNc1nc(NCc2ccc(NC(C)=O)cc2)c2sccc2n1,-25.8% [at 12.3 µM] (inactive)
9,COc1ccc([N+](=O)[O-])cc1N(CC(O)CN(CC(C)C)CC(C)C)S(=O)(=O)c1ccc(C)cc1 (centres undefined),-12.9% [at 12.3 µM] (inactive)
10,COc1cccc(-c2cnc3c(c2)C(=O)N([C@H](C)CO)C[C@@H](C)[C@H](CN(C)Cc2ccc(F)cc2)O3)c1,7.73% (inactive)
11,O=C(C[C@H]1CC[C@H](NS(=O)(=O)c2ccccc2)[C@H](CO)O1)NCc1ccncn1,2.23% (inactive)
12,CO[C@H]1CN(C)C(=O)c2cc(NS(=O)(=O)c3ccccc3)ccc2OC[C@H](C)N(C(=O)NC(C)C)C[C@@H]1C,-19% (inactive)
13,COc1ccc(NC(=O)Nc2ccc3c(c2)CC(=O)N([C@@H](C)CO)C[C@H](C)[C@@H](CN(C)S(=O)(=O)c2cn(C)cn2)O3)cc1,13% (inactive)
14,CC(=O)Nc1ccc(NS(=O)(=O)c2ccc3c(c2)NC(=O)CC(=O)N3)cc1,-3.1% [at 12.3 µM] (inactive)
15,Cc1ccc(S(=O)(=O)N(C)C[C@@H]2Oc3ccc(NS(=O)(=O)c4cn(C)cn4)cc3C(=O)N([C@@H](C)CO)C[C@H]2C)cc1,-17.6% (inactive)
16,C[C@H](CO)N1C[C@H](C)[C@@H](CN(C)Cc2ccncc2)Oc2ccc(NC(=O)Nc3ccccc3)cc2C1=O,4.38% (inactive)
17,COc1ccc(-c2cn[nH]c2-c2ccc(OC)cc2)cc1,60.2% [at 12.3 µM] (active)
18,COc1ccc(CN(C)C[C@@H]2OCCCC[C@@H](C)Oc3ccc(NC(=O)Nc4ccc(C(F)(F)F)cc4)cc3C(=O)N([C@H](C)CO)C[C@H]2C)cc1,40.3% (inactive)
19,CCN(CC)CCN(C(=O)c1ccc(N2C(=O)CCC2=O)cc1)c1nc2cc3c(cc2s1)OCO3,13.5% [at 12.3 µM] (inactive)
20,CCc1c(C)nc(SCC(=O)NC2CCCC2)[nH]c1=O,-1.14% [at 12.3 µM] (inactive)
21,C/C(=N/NC(=O)c1ccncc1)c1ccc2c(c1)OCO2,-13.1% [at 12.3 µM] (inactive)
22,CO[C@H]1CN(C)C(=O)c2ccc(NS(=O)(=O)c3ccccc3)cc2OC[C@@H](C)N(Cc2nccs2)C[C@@H]1C,-11.1% (inactive)

row,Structure (SMILES),inhibition
1,CCn1c(=S)[nH]c2sc3c(c2c1=O)CCCCC3,-33.7% [at 12.3 µM] (inactive)
2,CC(C)(C)N1C(=O)[C@H]2[C@@H](c3ccc(Br)cc3)N3C(=O)N(c4cccc(Cl)c4)C(=O)[C@@]3(C)[C@H]2C1=O,72.7% [at 12.3 µM] (active)
3,CC[C@@]12C(=O)N(c3ccccc3)C(=O)N1[C@H](c1ccc(Br)cc1)[C@@H]1C(=O)N(C(C)(C)C)C(=O)[C@@H]12,59.8% [at 12.3 µM] (active)
4,CCS(=O)(=O)N[C@@H]1CC[C@@H](CC(=O)NCC2CC2)O[C@H]1CO,-3.04% (inactive)
5,CCOC(=O)C1=C(c2ccccc2)NC(=O)NC1c1cc(OCC)c(O)c([N+](=O)[O-])c1 (centres undefined),-15.8% [at 12.3 µM] (inactive)
6,NC(c1ccccc1)c1csc(NC(=O)Nc2cccc(C(F)(F)F)c2)n1 (centres undefined),39.2% [at 12.3 µM] (inactive)
7,COCCCNC(=O)C[C@H]1C[C@@]2(C(=O)OC)C(=C[C@H](C(C)(C)C)O[C@@H]2C)N(Cc2ccc3c(c2)OCO3)C1=O,-14% [at 12.3 µM] (inactive)
8,CCC(=O)N(C)C[C@H]1Oc2ncc(-c3ccccc3OC)cc2C(=O)N([C@H](C)CO)C[C@H]1C,-7.79% (inactive)
9,C[C@H](CO)N1C[C@H](C)[C@@H](CN(C)C(=O)c2ccccc2)OCCCC[C@H](C)Oc2ccc(NC(=O)c3ccccc3)cc2C1=O,-52.7% (inactive)
10,CNC(=O)c1ccsc1NC(=O)c1ccc(S(=O)(=O)N2CCOCC2)cc1,-27.2% [at 12.3 µM] (inactive)
11,CC1=C(C(=O)N(C(C)C)C(C)C)CC(CC(=O)NCC2CCCCC2)C(=O)N1Cc1ccccc1 (centres undefined),61.4% [at 12.3 µM] (active)
12,Cc1n[nH]c(=O)c2c1nnn2Cc1ccc(F)cc1,-10.3% [at 12.3 µM] (inactive)
13,C[C@H](CO)N1C[C@H](C)[C@@H](CN(C)S(=O)(=O)c2ccc(Cl)cc2)Oc2ccc(NS(=O)(=O)c3cccs3)cc2CC1=O,-22% (inactive)
14,CC(C)CC(COCc1ccc(Cl)cc1)N1CCN(C(=O)c2ccc(C(F)(F)F)cc2)CCC1=O (centres undefined),65.7% [at 12.3 µM] (active)
15,CCCCNC(=O)N(O)C1N(/N=C/c2ccc(N(C)C)cc2)C(=S)SC1(C)C (centres undefined),10.2% [at 12.3 µM] (inactive)
16,C[C@@H]1CCCCO[C@@H](CN(C)Cc2ccc(C(F)(F)F)cc2)[C@H](C)CN([C@H](C)CO)C(=O)c2cc(NS(=O)(=O)c3ccc(F)cc3)ccc2O1,32.9% (inactive)
17,Cc1noc(C)c1NC(=O)N[C@@H]1C=C[C@H](CC(=O)N2CCCCC2)O[C@H]1CO,7.13% (inactive)
18,CCCNC(=O)N1CCC2(CC1)CN(C(=O)CN1CCOCC1)[C@H](CO)c1[nH]c3cc(OC)ccc3c12,-5.75% (inactive)
19,Cc1noc(C)c1S(=O)(=O)Nc1cc(C(F)(F)F)ccc1N1CCOCC1,22.4% [at 12.3 µM] (inactive)
20,Cc1ccc(-c2noc(CSc3nnc(-c4ccncc4)n3-c3ccc(F)cc3)n2)cc1,62.8% [at 12.3 µM] (active)
21,Cn1c2ccccc2c2c(C(=O)N3CCN(c4ccc(F)cc4)CC3)cn(C3CCCC3)c(=O)c21,67.5% [at 12.3 µM] (active)
22,COc1ccc(CNc2ncnc3ccccc23)cc1,77% [at 12.3 µM] (active)
